# High-throughput results as filed in PubChem BioAssay.
# This is one part of a sample in which hits are shown more often than they occur.
# Artemis inh: Artemis endonuclease inhibitors, primary screen, biochemical, fluorescence intensity, FAM/BHQ-1 hairpin substrate; Protein artemis (Homo sapiens), Q96SD1; recombinant Artemis, quenched FAM hairpin cleavage fluorescence; inhibition, % at 10 µM; actives 0.78% (n = 30,000); AID 686954, 2013;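 active = at 10 µM dose, at least 30% inhibition, measured as corrected fluorescence normalized to stimulator and neutral control wells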
# Target sequence (Q96SD1 whole entry, looked up): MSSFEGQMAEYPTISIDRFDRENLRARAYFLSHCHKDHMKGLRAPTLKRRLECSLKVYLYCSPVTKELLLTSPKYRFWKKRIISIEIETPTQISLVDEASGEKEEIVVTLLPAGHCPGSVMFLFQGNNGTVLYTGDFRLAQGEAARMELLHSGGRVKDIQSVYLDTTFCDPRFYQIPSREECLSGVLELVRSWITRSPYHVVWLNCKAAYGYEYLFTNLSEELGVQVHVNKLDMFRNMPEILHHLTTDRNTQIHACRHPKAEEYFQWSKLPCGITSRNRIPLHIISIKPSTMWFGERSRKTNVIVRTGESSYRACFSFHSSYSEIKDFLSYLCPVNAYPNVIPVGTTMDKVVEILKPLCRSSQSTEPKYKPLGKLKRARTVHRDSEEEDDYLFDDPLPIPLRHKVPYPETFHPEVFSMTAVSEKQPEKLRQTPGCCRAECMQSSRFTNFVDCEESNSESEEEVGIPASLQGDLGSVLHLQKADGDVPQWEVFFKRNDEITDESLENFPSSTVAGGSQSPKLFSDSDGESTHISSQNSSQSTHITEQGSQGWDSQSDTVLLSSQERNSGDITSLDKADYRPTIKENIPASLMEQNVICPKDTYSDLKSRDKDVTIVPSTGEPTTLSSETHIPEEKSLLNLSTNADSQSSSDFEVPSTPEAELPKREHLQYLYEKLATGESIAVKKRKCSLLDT
# Numbers stand for hits; - = inactive.
SMILES,Artemis inh
CC(C)NC(=O)Cn1cc(C(=O)c2ccccc2F)c2ccccc21,-
Cc1cc(C)n(CCOC(=O)C2C(C=C(Cl)Cl)C2(C)C)n1 (centres undefined),-
COC(=O)CCCNC(=O)CN1CC(c2ccccc2)CC1=O (centres undefined),-
Cc1cccnc1-n1c(C)nc2ccccc2c1=O,-
CC(C)OCCCNC(=O)c1c(N)n(Cc2cccs2)c2nc3ccccc3nc12,-
c1ccc2c(NC3=NCCS3)cccc2c1,-
COCCCn1c(N)c(C(=O)OCCOC)c2nc3ccccc3nc21,38.0
CCSP1(=S)N=C(N2CCOCC2)C(C#N)=C2CCCN21 (centres undefined),-
CC(=O)c1ccc2c(c1)C1C(Cl)C(Sc3ccccc3[N+](=O)[O-])CC1C(c1ccccc1[N+](=O)[O-])N2 (centres undefined),31.0
COCCOC(=O)c1c(N)n(Cc2ccc(OC)cc2)c2nc3ccccc3nc12,-
CN1C2CCC1CC(OC(=O)c1cc(Cl)cc(Cl)c1)C2 (centres undefined),-
COc1nc(NC(C)C)nc(NC(C)C)n1,-
Cc1ccc2c(c1)CC1(CN2C)C(=O)NC(=O)N(CCC2=CCCCC2)C1=O (centres undefined),-
COCCOC(=O)c1c(N)n(Cc2ccco2)c2nc3ccccc3nc12,-
Nc1c(C(=O)NC2CCCC2)c2nc3ccccc3nc2n1CC1CCCO1 (centres undefined),30.6
CCOP(=O)(C#CC(C)(C)C)C1(O)CCCCC1 (centres undefined),-
CN1CSC(=S)N(C)C1,-
Cc1nc2c(=O)n(C)c(=O)nc-2n(C)n1,78.4
C#CCNc1ccncc1S(=O)(=O)NC(=O)NC(C)C,-
COc1ccccc1/C=C1/C(=N/O)C2CCN1CC2,-
CCOC(=O)c1c(N)n(CCCOC(=O)c2ccco2)c2nc3ccccc3nc12,-
O=C1NC(=O)C(CCc2ccccn2)(Cc2ccc3c(c2)OCO3)C(=O)N1CCc1ccccc1 (centres undefined),-
COC(=O)c1c(N)n(Cc2ccc(OC)cc2)c2nc3ccccc3nc12,31.0
O=C(Cc1ccccc1)N1CCN(Cc2cccnc2)CC1,-
CC(C)OC(=O)c1c(N)n(Cc2ccco2)c2nc3ccccc3nc12,-
